According to PubChem BioAssay (NCI):
This is part of a sample that, as a whole, favours compounds with a hit. Of some 83,000 tested, about 20% had one in any assay.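 Note: values are percent growth. 100 is the growth of untreated cells, values between 100 and 0 indicate rising inhibition; between -100 and 0 indicates cell death.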 Unmarked numbers belong to inactive results. Active and inactive are the calls of the source. How the source made its calls: active means growth percent below 10; inactive means the rest.

tested on: HL-60(TB) leukemia; assay: NCI-60 one-dose screen, 48 h (100 = growth as untreated, 0 = no growth, -100 = all killed); settings: 10 µM unless noted

Q: With CC(C)=CCC[C@](C)(O)[C@H]1CC[C@]2(C)[C@@H]1CC[C@@H]1[C@@]3(C)CC[C@H](OC(=O)CCC(=O)O)C(C)(C)[C@@H]3CC[C@]12C as the molecule, how does the growth read?
A: The growth was 4.34% [100 µM] (active).

Q: With S=C(c1ccc2c(c1)OCO2)N1CCN(c2ccccc2Cl)CC1 as the molecule, how does the growth read?
A: The growth was 87.6%.

Q: Cc1[nH]nc2c1C(c1cnn(C)c1)C(C#N)=C(N)O2 (stereo not drawn) was tested. Which growth did it give?
A: The growth was 99.5%.

Q: How did the growth turn out when C[C@]1(O)CC(=O)[C@]2(O)C3=C(C=C[C@]2(O)C1)C(=O)c1c(O)cccc1C3=O was run?
A: The growth was -43.8% (active).

Q: With Cc1ccc(C(=O)Nc2ccc(CN3CCN(C)CC3)c(C(F)(F)F)c2)cc1C#Cc1cnc(N)c2ccc(F)cc12 as the molecule, how does the growth read?
A: The growth was -25.4% (active).

Q: Nc1nc2ncc(CNc3ccc(C(=O)N[C@@H](CCc4nn[nH]n4)C(=O)O)cc3)nc2c(=O)[nH]1 was tested. Which growth did it give?
A: The growth was 109%.

Q: Which growth does the source give for CC/C(=C(/c1ccc(Cl)cc1)c1ccc(OCCN2CCCC2)cc1)c1ccccc1 here?
A: Its growth is 17.4%.

Q: For Cc1ccnc2c(OCc3ccccc3)cccc12, which growth is on record?
A: The growth was 111%.
